ALR H2O2 inh = blocks human ALR sulfhydryl oxidase activity | P55789 | purified ALR, DTT oxidation, H2O2 HRP-luminol luminescence | inhibition, % (concentration not given with the values) | 290,000 tested, 3.8% active | AID 485317;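 active = mean replicate inhibition above about 79%, with every replicate also reaching it, limit read from the data; inconclusive = only one of the two criteria met; inactive = mean below limit and not every replicate reaching it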
Target sequence (P55789 whole entry, looked up): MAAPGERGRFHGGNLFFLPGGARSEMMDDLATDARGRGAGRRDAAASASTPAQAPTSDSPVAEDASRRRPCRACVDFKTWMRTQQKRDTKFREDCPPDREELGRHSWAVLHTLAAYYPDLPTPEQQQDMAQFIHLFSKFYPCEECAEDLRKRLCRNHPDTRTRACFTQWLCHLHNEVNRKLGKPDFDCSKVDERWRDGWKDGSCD
PP1 counter = PP1-alpha (human) inhibition in PP5 counter-screen; P62136; purified PP1alpha, OMFP fluorescence; inhibition, % at 6.7 µM; 320,000 tested, 0.9% active;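 active = inhibition above the mean inhibition of all tested compounds plus 3 SD, computed separately for each screening campaign, cut at about 15% in these data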
Target sequence (P62136 whole entry, looked up): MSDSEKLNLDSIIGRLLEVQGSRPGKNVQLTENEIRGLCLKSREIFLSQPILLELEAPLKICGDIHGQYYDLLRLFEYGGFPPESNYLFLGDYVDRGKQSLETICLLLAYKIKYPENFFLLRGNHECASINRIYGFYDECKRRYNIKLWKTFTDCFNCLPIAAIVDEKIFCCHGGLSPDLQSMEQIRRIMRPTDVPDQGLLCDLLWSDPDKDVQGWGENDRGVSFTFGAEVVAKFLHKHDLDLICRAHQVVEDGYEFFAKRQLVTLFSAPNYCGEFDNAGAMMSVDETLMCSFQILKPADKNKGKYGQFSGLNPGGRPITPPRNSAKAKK
CSC inhib = cancer stem cell inhibition | cancer stem cell-like cells viability, luminescence | inhibition, % at 7.5 µM | 300,000 tested, 1.1% active; in the data active = inhibition above about 75%; inconclusive = no clear call, values can overlap the other calls; tested in HMLE shEcad cells
PP5 primary = PP5 (human) phosphatase inhibition | P53041 | 320,000 tested, 0.18% active | inhibition, % at 6.7 µM | purified PP5c, OMFP substrate fluorescence;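 active = inhibition above the campaign's mean inhibition across all tested compounds plus 3 SD, cut at about 9.5% in these data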
Calb FLC = C. albicans growth modulation with fluconazole; C. albicans CaCi-2 (fluconazole-resistant clinical isolate) + fluconazole, Alamar Blue growth, 48 h; growth inhibition, % (test concentration not listed); 300,000 tested, 0.57% active; AID 1979;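 active = growth inhibition above about 58% in most replicates, limit read from the data, passing the limit was not always enough; inconclusive = exactly half the replicates above a set limit; inactive = most replicates below a set limit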;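 note: all wells also contain fluconazole at 8 µg/ml as a sub-toxic cotreatment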
Hits are given with their value; - = inactive; ? = inconclusive; . = not tested or not shown; ! = not active in a repeat. Compounds with a hit are over-represented: about 5.4% of the library has one in this group of screens.

SMILES	ALR H2O2 inh	PP1 counter	CSC inhib	PP5 primary	Calb FLC
Cc1ccc(-c2cn(-c3ccccc3)c3[n+]2CCCS3)cc1	-	-	-	-	99.2!
CCCNC(=S)Nc1ccc(Nc2ccccc2)cc1	99	-	-	-	-
CC(OC(=O)C12CCC(=O)N1c1ccccc1S2)C(=O)Nc1cccc(Cl)c1 (stereo not drawn)	-	-	-	-	.
CCOC(=O)Cc1cc(-c2ccccc2)nc2ccc3ccccc3c12	-	-	-	-	-
COC(=O)C(C)NC(=S)N1CCN(c2c(F)cc3c(=O)c(C(=O)O)cn(C4CC4)c3c2OC)CC1C (stereo not drawn)	-	16	-	-	-
C[C@@H]1CN([C@H](C)CO)C(=O)Cc2cc(NS(=O)(=O)c3ccc(Cl)cc3)ccc2O[C@H]1CN(C)Cc1ccc(C(F)(F)F)cc1	-	.	105.3	.	.
Cc1oc(-c2ccccc2Cl)nc1CS(=O)(=O)CC(=O)NC1CCCC1	98	-	-	-	-
COc1ccccc1Oc1c(C)oc2c(CN(C)C)c(O)ccc2c1=O	-	-	-	-	-
Cc1ccc(N(CC(=O)NCCSc2nc3ccccc3s2)S(=O)(=O)c2ccccc2)c(C)c1	.	-	-	-	-
CC(=O)NCCC(=O)Nc1sc2c(c1-c1nc3ccccc3[nH]1)CCCC2	98	-	-	-	-
Cc1cc(=O)[nH]c(SCC(=O)Nc2nc(-c3ccccc3)cs2)n1	98.8	-	-	-	-
Cc1nn(Cc2ccc(C(=O)Nc3nccs3)cc2)c(C)c1Cl	-	-	83	-	-
Cc1cc(C2=NNC(=NCc3ccccc3)SC2)c(C)n1-c1c(C)n(C)n(-c2ccccc2)c1=O	.	.	.	.	-
Cc1cc(=O)oc2cc3c(cc12)OCCN3	96.8	-	-	-	-
CN(C)c1ccc(/C=C2\SC(N3CCCCC3)=NC2=O)cc1	99	-	-	-	-
COC(=O)COc1ccc(C(=O)OC)cc1	.	-	-	-	-
COc1ccc(-c2c(-c3ccc(O)cc3O)n[nH]c2C(F)(F)F)cc1	.	-	-	-	-
O=C(CS(=O)c1ccc(C(F)(F)F)cc1[N+](=O)[O-])Oc1ccccc1 (stereo not drawn)	98.6	-	76.8	-	-
O=C(NCCC1CCCCN1S(=O)(=O)c1ccccc1)C(=O)NCc1ccccc1F (stereo not drawn)	-	-	-	-	-
CCc1ccc(C(=O)CSC2=C(C#N)C(c3ccco3)C(C(C)=O)=C(C)N2)cc1 (stereo not drawn)	-	-	79.6	-	-
CCCCn1c(N)c(-c2nc3ccccc3o2)c2c([N+](=O)[O-])nn(C)c(=O)c21	-	-	-	-	-
COc1ccc(O)c(CNc2ccccc2F)c1	99	-	-	-	-
CN(CCC1CCOCC1)C(=O)C1CCC(=O)N(CCc2ccc(Cl)cc2)C1 (stereo not drawn)	-	-	-	-	-
CCOC(=O)C1CCN(C(=O)CSCCSCC(=O)N2CCC(C(=O)OCC)CC2)CC1	-	-	-	-	-
COc1cc(/C=N/NC(=O)CN(Cc2ccccc2)S(=O)(=O)c2ccc3c(c2)OCCO3)ccc1O	-	-	-	-	-
SMILES	ALR H2O2 inh	PP1 counter	CSC inhib	PP5 primary	Calb FLC
O=C(c1ccc(Cn2cc(Br)cn2)o1)n1cccn1	-	-	-	-	-
C=CCN1CCc2c(cc(O)c(O)c2Cl)C(c2ccccc2)C1 (stereo not drawn)	99	-	-	-	.
COc1ccc2nc(NC(=O)CSc3nc4ccccc4o3)sc2c1	-	-	.	-	-
Cc1ccc(O)c(O)c1	-	-	-	-	-
CCOC(=O)C1=NN(C(C)=O)C2(CC(=O)N(c3cc(C)cc(C)c3)C2=O)C1 (stereo not drawn)	-	-	-	-	-
O=C(NCc1ccccn1)C(=O)NCC1OCCCN1S(=O)(=O)c1cc(F)ccc1F (stereo not drawn)	-	-	-	-	-
C/C(=N/Nc1ccc([N+](=O)[O-])cc1)c1ccc(C)cc1C	98	-	?	-	-
CCN1CCN(CCCNC(=O)CS(=O)(=O)Cc2nc(-c3cccc(OC)c3)oc2C)CC1	90	-	-	-	-
COc1ccccc1CNC(=O)C(C)NS(=O)(=O)c1ccccc1 (stereo not drawn)	-	-	-	-	-
COc1ccc(/C=C/c2cc(-c3ccc(C)cc3)o[n+]2C)cc1	-	-	92.0	-	89.7
CC(C)CCNC(=O)c1cn(C)c2ccc(S(=O)(=O)N3CCCC3)cc2c1=O	-	-	-	-	-
C=CC[C@@H](Cc1ccc(F)cc1)C(=O)OC[C@H]1CCCN1C(=O)[C@@H](CC=C)CC(=O)N[C@H](CO)Cc1ccccc1	-	.	-	.	.
COc1ccc(CNC(=O)Cn2nc(C)n3cccc3c2=O)cc1	-	-	-	-	-
COC1=C(Nc2ccc(O)cc2)C(=O)c2ccccc2C1=O	99	-	-	-	-
Cc1cc(-c2n[nH]c(=S)n2/N=C/c2ccc(Cl)c([N+](=O)[O-])c2)n[nH]1	96.6	-	-	-	-
O=C1CC(=Nc2ccccc2)NN1c1ccccc1	-	-	130	-	-
CCC(=O)NC(c1cc(Cl)c2cccnc2c1O)C(C)C (stereo not drawn)	-	-	-	-	.
CCCCN(CCCNc1ncnc2nc[nH]c12)c1ccccc1	93	-	-	-	-
O=C(N/N=C/c1cccnc1)c1ccc(O)cc1	-	-	-	-	-
Nc1nc(Nc2ccccc2)nc(N2CCOCC2)c1[N+](=O)[O-]	-	-	-	-	-
Nc1c(C(=O)Nc2ccc3c(c2)OCCO3)nnn1Cc1cccc(Br)c1	-	-	77	-	-
Cc1nn(CC(=O)NCc2cccnc2)c(=O)c2ccccc12	-	-	-	-	.
CCCCOc1ccc(CSc2nnc(C)n2N)cc1[N+](=O)[O-]	-	-	-	-	-
Cc1scc(C(=O)N/N=C/c2ccco2)c1C	.	-	-	-	-
COc1cc(/C=C/c2ccc3cccc(O)c3n2)cc(Br)c1OC	-	15.2	-	-	-
SMILES	ALR H2O2 inh	PP1 counter	CSC inhib	PP5 primary	Calb FLC
Oc1ccc(CCNc2c3ccccc3nc3ccccc23)cc1O	99	-	76	-	-
CC(=O)N1CCN2C(=O)C1CCCC(=O)c1cc(C3CCCCC3)ccc12 (stereo not drawn)	.	-	-	-	-
Cc1ccc2[nH]c(=O)c(CN(CCO)C(=O)NCc3ccccc3)cc2c1	-	-	-	-	-
COc1ccccc1OCC(=O)Nc1ccc2c(c1)OCCO2	-	-	-	-	-
O=C1N(O)C2(C=CCCC2)/C(=N\O)C12CCCCC2 (stereo not drawn)	-	-	-	-	-
O=[N+]([O-])c1ccc(O)c(NC(=S)Nc2ccccc2)c1	98	-	-	-	-
